# Screens as filed in PubChem.
# VLA-4 inh: inhibition in a human VLA-4 binding assay. P13612. VLA-4 expressing cells, ligand binding flow cytometry. inhibition, % (about 7 µM as worked out from the volumes in the protocol). 0.2% of 330,000 active. AID 2557; in the data active = inhibition above about 50%
# Target sequence (P13612 whole entry, looked up): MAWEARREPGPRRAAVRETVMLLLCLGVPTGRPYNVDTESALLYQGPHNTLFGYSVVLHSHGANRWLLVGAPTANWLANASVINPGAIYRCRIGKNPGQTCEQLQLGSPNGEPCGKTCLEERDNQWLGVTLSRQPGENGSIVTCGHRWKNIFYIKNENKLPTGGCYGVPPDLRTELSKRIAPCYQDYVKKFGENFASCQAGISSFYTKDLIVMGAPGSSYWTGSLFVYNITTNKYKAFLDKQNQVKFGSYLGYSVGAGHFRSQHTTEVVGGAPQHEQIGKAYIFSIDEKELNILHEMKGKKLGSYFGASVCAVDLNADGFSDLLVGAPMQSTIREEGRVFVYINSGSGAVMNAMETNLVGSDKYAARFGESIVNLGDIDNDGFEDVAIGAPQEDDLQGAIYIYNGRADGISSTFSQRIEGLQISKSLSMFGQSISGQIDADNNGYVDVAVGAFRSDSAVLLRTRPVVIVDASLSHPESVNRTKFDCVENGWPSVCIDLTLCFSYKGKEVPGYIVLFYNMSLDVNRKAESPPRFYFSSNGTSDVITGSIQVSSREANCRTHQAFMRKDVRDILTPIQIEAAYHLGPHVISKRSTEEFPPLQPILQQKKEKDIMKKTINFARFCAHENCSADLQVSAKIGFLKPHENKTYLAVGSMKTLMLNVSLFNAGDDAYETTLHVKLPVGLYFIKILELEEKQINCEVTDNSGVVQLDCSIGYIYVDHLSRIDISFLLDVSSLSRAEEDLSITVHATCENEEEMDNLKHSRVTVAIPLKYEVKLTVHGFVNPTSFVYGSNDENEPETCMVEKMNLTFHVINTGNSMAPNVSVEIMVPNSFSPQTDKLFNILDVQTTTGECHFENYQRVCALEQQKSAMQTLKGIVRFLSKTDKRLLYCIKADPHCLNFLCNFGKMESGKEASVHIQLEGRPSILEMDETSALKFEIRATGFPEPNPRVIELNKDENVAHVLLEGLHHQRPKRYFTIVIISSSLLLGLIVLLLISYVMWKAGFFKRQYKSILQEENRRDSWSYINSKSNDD
# A3A deaminase: human APOBEC3A DNA deaminase inhibition | P31941 | recombinant A3A, FAM/TAMRA ssDNA deamination fluorescence | inhibition, % at 20 µM | 0.41% of 330,000 active | AID 493011;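 active = at least 40% inhibition at 20 µM here, with at most 30% in a related deaminase screen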
# A3G deaminase: APOBEC3G (human) deaminase inhibition; Q9HC16; recombinant A3G, ssDNA deamination FAM/TAMRA fluorescence; inhibition, % at 20 µM; 0.28% of 330,000 active; AID 493012;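 active = inhibition of at least 40% at 20 µM, with no more than 30% in the related APOBEC3A deaminase screen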
# beta cell repl: MIN6 beta-cell proliferation induction | MIN6 cells proliferation, ATPlite luminescence, 48 h; cells starved in 0.2% serum; 100% = growth in 10% serum | proliferation, % at 10 µM | 0.29% of 330,000 active;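 active = compounds whose signal lies at least 3.5 SD above the mean of all wells on their plate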
# NRP1-CendR mod: modulators of CendR peptide binding to human neuropilin-1; O14786; FAM-RPARPAR peptide binding to NRP-1, fluorescence polarization; inhibition, % at 25 µM; 0.85% of 360,000 active; AID 602438;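 active = inhibition or corrected inhibition above about 18%, plus a signal ratio from 0.5 to 1.5, limit read from the data, passing the limit was not always enough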
# APOBEC3A confirm: confirmation of human APOBEC3A DNA deaminase inhibitors; inhibition, % at 20 µM; shares compounds with A3A deaminase; 63% of 1,400 active; recombinant A3A, ssDNA deaminase UDG fluorescence assay;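 active = inhibition reaching a set limit, 80% of the first screen's cutoff, at 20 µM in any replicate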
# UDG A3A counter: inhibits UDG, flagging false APOBEC3A inhibitors; inhibition, % at 20 µM; 1,000 tested, under 10 active; shares compounds with A3A deaminase; AID 504714; UDG counterscreen, FAM/TAMRA uracil oligo fluorescence; call rule not given here
# Hits are given with their value; 0 = inactive; - = no result given. An excerpt weighted towards active compounds, which were near 1.8% of everything screened.
SMILES,VLA-4 inh,A3A deaminase,A3G deaminase,beta cell repl,NRP1-CendR mod,APOBEC3A confirm,UDG A3A counter
COc1ccc2c(c1)[nH]c1c(=O)n(CC3CCCO3)cnc12 (centres undefined),0,0,0,0,0,-,-
CC(=O)c1cccc(NC(=O)c2ccc(OCc3c(C)noc3C)cc2)c1,0,0,0,0,0,-,-
Cc1ccccc1N=Nc1c(C)[nH]n(C(N)=S)c1=O,0,0,0,0,0,-,-
O=C(c1cccc(S(=O)(=O)NCc2ccc3c(c2)OCO3)c1)N1CCCC1,0,88.6,0,0,0,0,0
Cc1ccc(-c2ccc(C(=O)NCCCNC(=O)c3cnccn3)o2)cc1Cl,0,0,0,0,0,-,-
CCCC(=O)Nc1ccc2nc(SCC(=O)Nc3ccc(N4CCOCC4)c(Cl)c3)sc2c1,0,63,0,0,0,46,0
O=Cc1c(NCc2ccccc2Cl)c2ccccc2[nH]c1=O,0,0,0,0,0,-,-
Cc1ccc(C(C(=O)NC2CCCCC2)N(C(=O)Cc2c[nH]c3ccccc23)c2ccccc2C)o1 (centres undefined),0,44.9,0,0,0,0,0
Cc1ccc(C)c(SCC(=O)OCC(=O)c2ccco2)c1,0,53.9,0,0,0,51.2,0
O=C(Nc1ccc(F)cc1F)c1noc2c1CCC2,0,49.8,0,0,0,32.9,-
Cc1cc(-c2ccccc2)nc2c(Br)c(C(=O)O)nn12,0,42,0,0,0,40,0
Cc1cnc(C(=O)OCC(=O)N2CC(C)CC(C)C2)cn1 (centres undefined),0,0,0,0,0,-,-
O=[N+]([O-])c1c(Nc2ccccc2O)cc(Cl)c2nonc12,0,0,0,0,0,-,-
CCn1cc(/C=C(\NC(=O)c2ccccc2F)C(=O)NCCN2CCOCC2)c2ccccc21,0,81,0,0,0,0,0
CN(CC(=O)Nc1c(Cl)cccc1Cl)C(=O)c1cccc(-n2cccc2)c1,0,70.5,0,0,0,53.2,0
Cc1cc(C)c(C2=CC(=O)C[C@H](c3ccc4c(c3)OCO4)C2)c(C)c1,0,0,0,0,0,-,-
COc1ccc(N2CCN(C(=O)Cc3ccc(S(=O)(=O)N4CCOCC4)s3)CC2)cc1,0,49,0,0,0,0,-
COc1cccc2c1C(=O)c1c(O)c3c(c(O)c1C2=O)C[C@](O)(C(C)=O)C[C@H]3O[C@@H]1C[C@@H](N)[C@@H](O)[C@@H](C)O1,0,50,0,0,0,42,-
CCN(CC)C(=O)CSc1nnc(SC(C)C(=O)NC2CC2)s1 (centres undefined),0,0,0,0,0,-,-
OCC[C@H]1C[C@@H](O)[C@H](O)[C@]2(CCCc3ccccc3O2)O1,0,0,0,0,0,-,-
CC(C)(C)NC(=O)CSc1nc2ccc(NC(=O)CSc3nnc(N)s3)cc2s1,0,48,0,0,0,69,0
C=CCNC(=O)c1ccccc1NC(=O)C1CCN(S(=O)(=O)c2ccc(SC)cc2)CC1,0,44,0,0,0,60,0
COc1ccc(CN2C(=O)C(CC(=O)NCCN3CCOCC3)CC(C(=O)N3CCCCCC3)=C2C)cc1 (centres undefined),-,-,-,-,0,-,-
O=C(O)CCCC1(C(=O)O)CCCC1,-,-,-,-,0,-,-
Cc1cc(NC(=O)CSc2nc(-c3ccco3)cc(C(F)(F)F)n2)n(-c2ccccc2)n1,0,0,0,0,0,-,-
SMILES,VLA-4 inh,A3A deaminase,A3G deaminase,beta cell repl,NRP1-CendR mod,APOBEC3A confirm,UDG A3A counter
C[N+]1(C2CCC3CCCC2C3O)CCCC1 (centres undefined),0,59,0,0,0,74,0
O=C(NCCN1CCOCC1)c1ccc(Cl)cc1[N+](=O)[O-],0,46,0,0,0,10,0
O=C(C1COc2ccccc2O1)N1CCc2ccccc21 (centres undefined),0,43,0,0,0,36,0
Cc1ccc(OCc2ccoc2C(=O)O)cc1C,0,41.6,0,0,0,37.4,0
CCC1C(c2ccccc2)=CCC(C(=O)O)C1C (centres undefined),-,-,-,-,0,-,-
CC(=O)Nc1ccc(NC(=O)C2CC(=O)N(Cc3ccco3)C2)cc1 (centres undefined),-,47,0,0,0,0,0
NS(=O)(=O)c1ccc(CNC(=O)Cc2ccccc2F)cc1,0,0,0,0,0,-,-
CN1CCN(c2ccc(S(=O)(=O)N3CCCCC3)cc2NC(=O)Cc2c(F)cccc2Cl)CC1,0,46,0,0,0,36,0
O=C(COC(=O)/C=C/c1ccco1)NCc1ccco1,0,48.8,0,0,0,36.3,0
O=C(CSc1nnc(NC(=O)c2ccccc2C(=O)O)s1)Nc1ccccc1Cl,0,60.3,0,0,0,46.5,0
O=C(NCCCn1ccnc1)c1ccc(F)cc1,0,0,0,0,0,-,-
O=C(COC(=O)/C=C/c1ccco1)Nc1ncc(C(F)(F)F)cc1Cl,0,51.1,0,0,0,50.4,0
CCOc1cc(/C=C(\C#N)C(=O)NCC2CCCO2)ccc1O (centres undefined),0,0,0,0,0,-,-
O=c1oc(-c2ccccc2)nc2sc3c(c12)CCC3,0,56,0,0,0,35,0
CCc1nnc(NC(=O)c2ccc(COc3cccc(C)c3)o2)s1,0,0,0,0,0,-,-
Cc1cc(Br)ccc1SCC(=O)OCC(=O)NCc1ccco1,0,58.8,0,0,0,42.6,-
COc1ccc(NC(=O)c2cc(C3CCCCN3C(=O)OCCF)on2)c(C)c1 (centres undefined),-,-,-,-,0,-,-
CCc1nc2ccc(C(=O)NCCCN3CCCC3=O)cn2c1N(C)CCC(C)C,-,-,-,-,0,-,-
O=c1ccc(=O)n(CCc2ccccn2)[nH]1,-,-,-,-,0,-,-
O=C(NCc1ccccc1)c1cccc(S(=O)(=O)N2CCOCC2)c1,0,0,0,0,0,-,-
O=C(CSc1nnc(-c2ccncc2)o1)Nc1ccccc1C(F)(F)F,0,0,0,0,0,-,-
S=c1[nH]nc(Nc2cccc(Cl)c2)s1,0,0,0,0,0,-,-
O=C(c1cc(S(=O)(=O)N2CCN(c3ccccc3)CC2)ccc1Cl)N1CCCCCCC1,0,0,0,0,0,-,-
O=C(Nc1ccc(Br)cn1)c1coc(=O)c(Br)c1,0,62,0,0,0,21,0
CC(=O)c1ccc[n+](CC(=O)NC(C)c2ccccc2)c1 (centres undefined),0,62,0,0,0,64,0
CN(CC(=O)Nc1c(Cl)cccc1Cl)C(=O)CNC(=O)c1ccc2ccccc2c1,0,42.1,0,0,0,0,0
